In assay [1] the target is Cytochrome P450 3A4 (Homo sapiens) (UniProt P08684). Nature of the assay: qHTS Assay for Inhibitors and Substrates of Cytochrome P450 3A4 (AID 884). Note: potency is the fitted concentration of half-maximal effect; nearly all actives have a fitted effect of over 50% in size. In short, it runs like this: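 Luminescent readout of luciferin produced by CYP3A4 (20 nM) dealkylation of Luciferin-PPXE, 25 uM (its KM). NADPH-driven reaction ran 60 min at RT after 10 min compound preincubation; data scaled to 57 uM ketoconazole as 100% inhibition.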

Assay [2] has the same target. Nature of the assay: qHTS Assay for Activators of Cytochrome P450 3A4 (AID 885). Note: nearly all actives have a fitted effect of over 65% in size. The gist of the method: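 Luminescent readout of luciferin formed from 25 uM Luciferin-PPXE (KM level) by 20 nM CYP3A4 in 200 mM KPO4, with 60 min NADPH-driven reaction at room temperature after 10 min compound exposure. Ketoconazole (57 uM) defined 100% inhibition.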
Assay [3] has as its target Cytochrome P450 2D6 (Homo sapiens) (UniProt P10635). Kind of assay: qHTS Assay for Inhibitors and Substrates of Cytochrome P450 2D6 (AID 891). Note: nearly all actives have a fitted effect of over 60% in size. Note: potency is the fitted concentration of half-maximal effect. The gist of the method: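 Luminescent read-out of luciferin formed by 5 nM human CYP2D6 demethylating 30 uM Luciferin-ME EGE (Km level) over 60 min at room temperature after NADPH regeneration addition. Data normalized to full inhibition by 1.43 uM quinidine.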

Assay [4] deals with Cytochrome P450 2C19 (Homo sapiens) (UniProt P33261). Kind of assay: qHTS Assay for Inhibitors and Substrates of Cytochrome P450 2C19 (AID 899). Note: nearly all actives have a fitted effect of over 60% in size. Note: potency is the fitted concentration of half-maximal effect. The gist of the method:
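In 50mM KPO4, the reaction held 5nM enzyme and KM-level (10uM) Luciferin-H EGE; it ran 60 min at 37C after NADPH regeneration and a 10 min compound preincubation. Luminescence values were scaled to 57uM ketoconazole as complete inhibition.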
(In general: In qHTS, concentration-response curves come from the screen itself.)

Several values for one entry are separate records, joined by “and”; a condition that tells them apart may be missing. Equal entries are not always repeated. A number with no mark means an inactive call. Records with an inconclusive call do not appear. Activity calls are given as the source filed them. Calls come from the whole dose curve; as a rule, active = well fitted curve in the direction sought with a large enough effect; inconclusive = small, poorly fitted or top-dose-only effect, or another doubt; inactive = no such curve, though single readings can be large; an effect the other way counts as inactive or inconclusive.

Sequence of Cytochrome P450 2D6 (Homo sapiens) (P10635 whole entry, looked up): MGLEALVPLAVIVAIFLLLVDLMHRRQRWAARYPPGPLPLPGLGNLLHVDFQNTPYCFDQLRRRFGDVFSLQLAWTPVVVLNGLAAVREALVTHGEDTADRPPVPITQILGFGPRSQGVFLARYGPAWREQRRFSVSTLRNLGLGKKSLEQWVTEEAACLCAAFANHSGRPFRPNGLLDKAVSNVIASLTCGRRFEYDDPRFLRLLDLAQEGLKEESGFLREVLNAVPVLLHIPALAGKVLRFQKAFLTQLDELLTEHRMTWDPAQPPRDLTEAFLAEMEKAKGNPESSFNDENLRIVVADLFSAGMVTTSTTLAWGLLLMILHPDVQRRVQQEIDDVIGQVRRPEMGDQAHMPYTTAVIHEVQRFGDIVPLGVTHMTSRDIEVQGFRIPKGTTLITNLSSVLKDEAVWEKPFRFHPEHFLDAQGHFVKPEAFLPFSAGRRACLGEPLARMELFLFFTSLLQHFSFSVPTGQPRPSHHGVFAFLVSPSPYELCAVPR
Sequence of Cytochrome P450 3A4 (Homo sapiens) (P08684 whole entry, looked up): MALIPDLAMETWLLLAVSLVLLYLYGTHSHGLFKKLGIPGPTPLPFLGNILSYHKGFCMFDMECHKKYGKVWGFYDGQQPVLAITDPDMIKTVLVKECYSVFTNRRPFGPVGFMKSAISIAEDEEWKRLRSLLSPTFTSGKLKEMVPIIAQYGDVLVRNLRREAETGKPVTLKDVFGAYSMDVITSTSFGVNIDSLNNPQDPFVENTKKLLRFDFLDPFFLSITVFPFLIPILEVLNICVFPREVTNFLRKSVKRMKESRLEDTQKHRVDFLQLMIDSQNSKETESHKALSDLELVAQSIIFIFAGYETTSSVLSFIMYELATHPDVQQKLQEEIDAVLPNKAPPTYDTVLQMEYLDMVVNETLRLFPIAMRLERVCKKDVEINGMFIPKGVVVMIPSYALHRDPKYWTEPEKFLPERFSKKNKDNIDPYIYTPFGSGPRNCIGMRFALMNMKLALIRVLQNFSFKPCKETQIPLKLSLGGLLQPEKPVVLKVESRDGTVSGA
Sequence of Cytochrome P450 2C19 (Homo sapiens) (P33261 whole entry, looked up): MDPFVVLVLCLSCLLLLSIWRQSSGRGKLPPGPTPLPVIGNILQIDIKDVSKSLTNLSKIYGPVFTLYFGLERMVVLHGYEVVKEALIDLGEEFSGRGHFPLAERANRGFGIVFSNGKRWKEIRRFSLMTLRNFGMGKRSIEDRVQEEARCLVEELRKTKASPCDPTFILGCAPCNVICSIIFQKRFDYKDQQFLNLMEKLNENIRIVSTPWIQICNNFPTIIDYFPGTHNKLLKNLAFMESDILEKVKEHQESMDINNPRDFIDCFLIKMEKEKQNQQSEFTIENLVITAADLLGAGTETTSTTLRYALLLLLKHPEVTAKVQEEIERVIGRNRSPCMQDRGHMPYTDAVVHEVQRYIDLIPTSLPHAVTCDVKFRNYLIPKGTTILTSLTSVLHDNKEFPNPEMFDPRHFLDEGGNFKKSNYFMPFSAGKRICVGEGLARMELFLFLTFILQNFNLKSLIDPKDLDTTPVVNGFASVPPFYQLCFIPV

Turning to `C/C=C/OC(=O)NC(c1ccccc1)[C@@]1(C(=O)OCC)CCCC1=O` (stereo not given in full), the values for the Potency in assay [1] and in assay [4] were 0.0158 µM (active) and 0.0251 µM (active), respectively. The activity change, positive = activation in assay [2] is -71.4% [at 11.4 µM]. Moreover, the Potency entry in assay [3] was “inactive”.

As to `CCOC(=O)N/N=C1/C[C@@H](O)[C@@H](O)[C@@H]2[C@@H]3C(=O)N(Cc4ccc5c(c4)OCO5)C(=O)[C@H]3CC[C@@H]12`, the Potency in assay [1] is 3.98 µM (active). In assay [2], the activity change, positive = activation is -82.5% [at 11.4 µM].

Turning to `CCCCC#CC1C=CC(Oc2cc(OC)c(OC)c(OC)c2)C(COC(=O)OCC)O1` (stereo not given), the Potency in assay [1] is 2.51 µM (active). Moreover, the activity change, positive = activation in assay [2] is -83.6% [at 11.4 µM]. The Potency entry in assay [3] and in assay [4] was “inactive” in each case.

Take `CCC1=C2CC[C@H]3C(=O)N(CC)C(=O)[C@H]3[C@H]2[C@@]2(Cc3ccccc3)C(=O)N(CC3CC3)C(=O)N2C1=O`: the Potency in assay [1] was 2.51 µM (active). In addition, in assay [2], the Potency entry is “inactive”.

For `CO/N=C(/C)CCC(=O)OC[C@@H]1O[C@H](C#Cc2ccccc2)C=C[C@@H]1Oc1ccc(C)cc1`, the Potency in assay [1] and in assay [4] was 3.98 µM (active) throughout. In addition, the activity change, positive = activation in assay [2] was -90.5% [at 11.4 µM]. Also, the Potency entry in assay [3] was “inactive”.

`COc1ccc(O[C@H]2C=C[C@@H](c3ccccc3)O[C@H]2COC(=O)CC/C(C)=N\O[C@@H](C)CN2CCCc3nc(C)c(C)cc32)cc1`: the Potency in assay [1], in assay [3] and in assay [4] was 3.16 µM (active) in each case. Further, in assay [2], the activity change, positive = activation is -97% [at 11.4 µM].

In the case of `CO[C@H]1COC(=O)C/C=C\[C@H](C)[C@@H](NS(=O)(=O)c2ccc(C)cc2)COC(=O)C/C=C\[C@@H]1C`, in assay [1], the Potency was 3.16 µM (active). In assay [2], the activity change, positive = activation was -67.8% [at 11.4 µM] and -95.2% [at 11.4 µM]. Also, the Potency entry in assay [3] is “inactive”.

Regarding `COc1ccc(OCC2Cc3c(-c4ccccc4)nc4c(c3CO2)CN(CCOc2ccccc2)CC4)cc1` (stereo not given), the Potency in assay [1] was 3.98 µM (active). Besides, in assay [2], the activity change, positive = activation is -83.6% [at 11.4 µM]. Moreover, the Potency entry in assay [3] and in assay [4] was “inactive” throughout.

In the case of `COC(=O)[C@@H]1CC[C@H](C)[C@@H](c2ccc(C)cc2)N1C(=O)c1ccc(/C=N\OC[C@@H](C)[C@H](OCc2ccccc2)C(C)C)cc1`, the Potency in assay [1] and in assay [3] was 3.98 µM (active) in each case. For the same compound, the activity change, positive = activation in assay [2] is -66.5% [at 11.4 µM].

For `COc1ccc(/C=C/C2=CC3(C)CC2(C)C(c2ccc(OC)cc2)CC3=O)cc1` (stereo not given), the Potency in assay [1] is 5.01 µM (active). Also, in assay [2], the activity change, positive = activation was -60.7% [at 11.4 µM]. The Potency entry in assay [3] and in assay [4] was “inactive” each time.

In the case of `CC#CCOCC/C=C1/c2ccccc2C(OC)C1C` (stereo not given), the Potency in assay [1] is 3.98 µM (active); in assay [4], 1 µM (active). Further, the activity change, positive = activation in assay [2] is -90.8% [at 11.4 µM]. In assay [3], the Potency result is “inactive”.

`CO[C@H]1COC(=O)[C@@H](Cc2ccccc2)NC(=O)[C@@H](C)COC(=O)CCC[C@@H]1C`: the Potency in assay [1] was 3.16 µM (active). The activity change, positive = activation in assay [2] was -63.9% [at 11.4 µM]. In addition, the Potency result in assay [3] was “inactive”.

Consider `COc1cccc([C@H]2Oc3ccc(OC)cc3/C(=N\O[C@@H]3O[C@H](COC(C)=O)[C@H](OC(C)=O)[C@H](OC(C)=O)[C@H]3OC(C)=O)[C@@H]2O)c1`, for which the Potency in assay [1] and in assay [3] was 3.16 µM (active) each time. The activity change, positive = activation in assay [2] was -77% [at 11.4 µM].

As for `COC(=O)c1ccc(C(/C=C/[C@@H](C)C(=O)NCCc2c[nH]c3ccccc23)NC(=O)OCc2ccccc2)cc1` (stereo not given in full), in assay [1], the Potency is 3.16 µM (active). Besides, the Potency entry in assay [2] was “inactive”.

For `C=CC[C@@H]1C=C[C@H](O/N=C(\C)CCN2CCCCc3nc(C)c(C)cc32)[C@H](CO)O1`, the Potency in assay [1] and in assay [3] was 3.98 µM (active) in each case. Also, the activity change, positive = activation in assay [2] is -81.7% [at 11.4 µM].

Regarding `COc1ccc(O[C@H]2C=C[C@@H](c3ccccc3)O[C@H]2COC(=O)CC/C(C)=N/O[C@@H]2O[C@H](COC(C)=O)[C@H](OC(C)=O)[C@H](OC(C)=O)[C@H]2OC(C)=O)cc1`, the figures for the Potency in assay [1], in assay [3] and in assay [4] were 5.01 µM (active), 3.16 µM (active) and 1.58 µM (active), respectively. In assay [2], the activity change, positive = activation was -91.6% [at 11.4 µM].

For the compound `COc1ccc(O[C@H]2C=C[C@@H](c3ccccc3)O[C@@H]2CO/N=C(\C)CCN2CCCc3nc(C)c(C)cc32)cc1`, the results for the Potency in assay [1], in assay [3] and in assay [4] were 3.16 µM (active), 3.16 µM (active) and 0.398 µM (active), respectively. The activity change, positive = activation in assay [2] was -63.6% [at 11.4 µM].

As to `CC(C)CCN1CCc2nc(COc3ccccc3)c3c(c2C1)COC(C)C3` (stereo not given), the Potency in assay [1] was 3.16 µM (active). Also, in assay [2], the activity change, positive = activation was -76.7% [at 11.4 µM]. Besides, the Potency result in assay [3] and in assay [4] was “inactive” in each case.

With `COc1cccc([C@@H]2Oc3ccc(OC)cc3/C(=N/O[C@@H](C)CN3CCCc4nc(C)c(C)cc43)[C@@H]2O)c1`, the Potency in assay [1] is 3.16 µM (active); in assay [3], 3.98 µM (active). Also, the activity change, positive = activation in assay [2] was -92.2% [at 11.4 µM].

`C=CCC1C=CC(Oc2ccc(F)cc2C)C(CO)O1` (stereo not given): the Potency in assay [1] is 3.98 µM (active); in assay [4] it was 0.251 µM (active). Also, the activity change, positive = activation in assay [2] was -81.3% [at 11.4 µM]. The Potency result in assay [3] is “inactive”.

For the compound `CCCCC1CN2C(CCC(C)C2c2ccc(Br)cc2)C(=O)O1` (stereo not given), the Potency is 3.98 µM (active) in assay [1] and 1.26 µM (active) in assay [4]. Also, the activity change, positive = activation in assay [2] was -38.2% [at 11.4 µM] and -43.4% [at 11.4 µM] and -62.6% [at 11.4 µM]. In addition, in assay [3], the Potency result is “inactive”.

Consider `CC(=O)OC[C@@H]1O[C@@H](O/N=C2/C[C@@H](O)[C@@H](O)[C@@H]3[C@@H]4C(=O)N(Cc5ccc6c(c5)OCO6)C(=O)[C@H]4CC[C@H]23)[C@H](OC(C)=O)[C@H](OC(C)=O)[C@@H]1OC(C)=O`, for which the values for the Potency in assay [1] and in assay [3] were 5.01 µM (active) and 3.16 µM (active), respectively. Also, the activity change, positive = activation in assay [2] is -74.2% [at 11.4 µM].

For the origin of these results see PubChem BioAssay (NCATS).
